Measurements published in ChEMBL document CHEMBL3988442, “University of Dundee, Small-Polar-MMV Screening Library” (2021).
About 13,000 (27%) of roughly 48,000 compounds showed an effect of 50% or more. The list shows a part of the results.

Test system: Wolbachia pipientis
Test: Anti-Wolbachia Cell-Based Screen
Type: functional
Design: scale not given: in the data most compounds retested in dose-response had high values
Conditions: 5 µM

Row | SMILES | Percent Effect [%]
1 | Cc1ccsc1-c1nccn1CCN(C)S(C)(=O)=O | -5.374
2 | O=C(CCCNC(=O)Nc1ccc(F)cc1)Nc1cn[nH]c1 | -3.689
3 | CN(C)CC(=O)N1Cc2nnn(C)c2C(COCc2ccccn2)C1.O=C(O)C(F)(F)F.O=C(O)C(F)(F)F (configuration not stated) | 6.818
4 | CCN1N=C(C(=O)N2CCCC(c3nc(C)c(C)s3)C2)CCC1=O (configuration not stated) | 92.25
5 | CCc1cnc(N)nc1NCCCn1nc(C)nc1C | 4.841
6 | CNC(=O)N1CCC2(CC1)c1ncc(C)n1CCN2C.O=C(O)C(F)(F)F.O=C(O)C(F)(F)F | 93.19
7 | CCN1CCOCC12CCN(c1nccs1)CC2.O=C(O)C(F)(F)F | -65.58
8 | Cc1nc(CC(=O)NCc2csc(N3CCCC3)n2)cs1 | 17.94
9 | c1ccc(CN2CCc3ncnc(-c4cncnc4)c3CC2)nc1 | -4.171
10 | Cc1c(C(C)NC2CCCC2)cnn1-c1ccc(F)cc1F (configuration not stated) | 1.139
11 | Cc1cnc(C(=O)N2CCCC(Cn3cc(C4CC4)nn3)C2)cn1 (configuration not stated) | 1.892
12 | CNc1ccnc(N2CCCC(C(=O)c3ccccn3)C2)n1 (configuration not stated) | -24.75
13 | CCCC(NC(=O)c1ccc(OC)cc1F)c1nnn[nH]1 (configuration not stated) | -0.1945
14 | CC(NCc1ccncc1)c1ccc(N2CCN(C)CC2)c(F)c1.Cl (configuration not stated) | 1.312
15 | Cc1ccc2[nH]c(CN(C)c3cc(CCN)nc(C)n3)nc2c1 | 1.379
16 | O=C(Cc1c[nH]c(=O)[nH]c1=O)N1CCC2(CCC(=O)N(C3CC3)C2)CC1 | 10.83
17 | CC1CCCCN1c1nc2c(c(=O)[nH]1)CCN(Cc1ccccc1F)C2 (configuration not stated) | 109.6
18 | CCOC(=O)NC(CNC(=O)c1cccnc1SC)CC(C)C (configuration not stated) | -1.757
19 | CN1CCN(C2CCN(CCOc3ccc(Cl)cc3)CC2)C1=O | 110.5

Row | SMILES | Percent Effect [%]
20 | O=C(CC1CSc2nccc(=O)n21)NCc1ccco1 (configuration not stated) | 9.661
21 | COc1ccc2c(c1)C(=O)N(C)C1(CCN(CC=C(C)C)CC1)N2 | -3.399
22 | CCOCCn1c(=O)[nH]c2cc(C(=O)N(C)Cc3cc(C)[nH]n3)ccc21 | 4.063
23 | CCOc1cc(/C=C/c2ncc(C(=O)O)s2)ccc1O | 7.127
24 | Cn1cncc1C(=O)N1C[C@@H]2CCN(c3cnccn3)C[C@@H]2C1.O=C(O)C(F)(F)F | -2.415
25 | Cc1cccc(-c2noc(CN3CCC(c4ccn[nH]4)CC3)n2)c1 | -15.7
26 | CCOc1ccc(C#N)cc1NC(=O)N1CCCC(NC(=O)CC)C1 (configuration not stated) | -6.604
27 | N#CCSCCCN1CCN(C(=O)c2ccc(Cl)cc2)CC1 | 23.02
28 | COc1ccc(C(C)NS(=O)(=O)c2ccc3c(c2)CCC(=O)N3)cc1F (configuration not stated) | 13.2
29 | Cc1cc(-c2cnn(CCNC(=O)c3snnc3C)c2C2CC2)on1 | 141.4
30 | O=C1COC[C@H]([C@H](O)c2ccc(NC(=O)c3cccnc3)cc2)N1 | -8.221
31 | CCCNCc1cc2c(C)cc(C)cc2n2c(=O)n(C)nc12 | -10.06
32 | Cc1cnn(C2CN(Cc3nc(-c4ccco4)no3)C2)c1 | -0.024
33 | O=C(Cn1cc(C(=O)O)ccc1=O)NCc1ccc(F)cc1Cl | 11.66
34 | Cc1ncccc1NC(=O)[C@H]1C[C@@H]2CCN(Cc3ccsc3)C[C@H]2O1.O=C(O)C(F)(F)F.O=C(O)C(F)(F)F | -7.023
35 | CC1(C)CN(Cc2cc(C3CCCCC3)no2)CC[C@]1(C)O | 3.04
36 | CS(=O)(=O)CCN(CCc1cccc(F)c1)C1CC1 | 102.8
37 | CC(CNC(=O)c1c[nH]nn1)Oc1cccc(Br)c1 (configuration not stated) | -32.96
38 | Cn1cc(CN2CCCCC2c2ccc(-c3cccc(Cl)c3)nc2)cn1 (configuration not stated) | 64.04

Row | SMILES | Percent Effect [%]
39 | Cn1cc(CN2CC[C@H]3O[C@H](C(=O)Nc4cnccn4)CC[C@H]32)cn1.O=C(O)C(F)(F)F | 123.6
40 | CCCc1nc(CNc2cccc(C(=O)N3CCCC(O)C3)c2)no1 (configuration not stated) | 1.271
41 | CCCS(=O)(=O)c1ccc(N2CCC(Cc3ccccc3)CC2)nn1 | 21.52
42 | CCN(CC)C(=O)[C@@H]1C[C@@H](NC(=O)c2cccc(N(C)C)c2)CN1C | -6.856
43 | CC(C)NC(=O)N1Cc2nccn2CC(CN2CCCC2)C1.O=C(O)C(F)(F)F (configuration not stated) | 12.37
44 | CN1CCC(C(=O)NCCC2CN(c3cnn(C)c(=O)c3)CCO2)CC1 (configuration not stated) | 98.07
45 | Cn1cc2c(n1)C(CNCC1CCOCC1)OCC2.O=C(O)C(F)(F)F.O=C(O)C(F)(F)F (configuration not stated) | 10.93
46 | O=C(CCc1cc2n(n1)CCCN(Cc1ccccc1F)C2)NC1CC1 | 0.7471
47 | CC(C)(C)c1n[nH]cc1CN1CCc2nc3ccsc3c(=O)n2CC1 | -17.99
48 | NC(=O)c1cn[nH]c1C1CCCN1C(=O)c1ccccn1 (configuration not stated) | 92.76
49 | O=C(O)C(F)(F)F.O=C1N(CC2CCCC2)CCC12CCN(c1ncc(F)cn1)CC2 | 111.9
50 | CN(c1ccc(CNC(=O)c2c[nH]c(=O)c(Cl)c2)cc1)C1CCCCC1 | 0.5041
51 | Cc1ccc2cc(CNCCCO)c(=O)[nH]c2c1 | -12.61
52 | CCn1nc(C)cc1C(=O)N1CCOc2ccc(OC)cc21 | 4.6
53 | Cc1cc(C(=O)N[C@H](C)c2onc(C)c2C(=O)O)c(C)o1.Cl | -8.572
54 | CCSc1ccc(C(C)NC(=O)CCS(C)(=O)=O)cc1 (configuration not stated) | -10.2
55 | NCC1CCCCN1Cc1cc(O)c2cccc(F)c2n1 (configuration not stated) | -47.52
56 | Cc1cnc(C(=O)N2CCC3(CCN3Cc3ccc(F)cc3)C2)cn1.O=C(O)C(F)(F)F (configuration not stated) | 105.8
57 | O=c1cc(CN(CCO)C2CC2)nc2ccc(Cl)cn12 | -6.925
